This note sets out measurements from the antibiotic and cytotoxicity screens of Wong et al. (2023).

Screen size: about 39,000 compounds; about 1,500 (3.8%) were called active. This is one part of a sample in which actives are shown more often than they occur.

For the test, the system named is HSkMC (human skeletal muscle cells). The test can be described thus: cytotoxicity call (relative viability < 0.9). As to conditions: 10 µM.
With `COc1ccc(NC(=O)CSC2=NC(C)=C(C(=O)Nc3nc4ccccc4s3)[C@H](c3ccco3)C2C#N)cc1` (stereo partly specified), the cytotoxicity call is “inactive”.
To `CON(C)c1nc(Oc2ccc(=O)[nH]n2)nc(N(C)C)n1` belongs “inactive”.
In the case of `C[C@H]1CN([C@@H](C)CO)C(=O)Cc2cc(NC(=O)Cc3cn(C)c4ccccc34)ccc2O[C@@H]1CN(C)Cc1ccc(C(=O)Nc2ccccc2N)cc1`, the cytotoxicity call is “inactive”.
To `COC(=O)C1CCN(S(=O)(=O)c2c(C)n(C)c(=O)n(C)c2=O)CC1` belongs “inactive”.
For the compound `C[C@@H]1CN([C@H](C)CO)C(=O)c2cc(NC(=O)c3ccncc3)ccc2O[C@@H]1CN(C)S(=O)(=O)c1cn(C)cn1`, the cytotoxicity call is “inactive”.
To `CC(C)CC#Cc1ccc2c(c1)O[C@@H](CN(C)S(=O)(=O)c1ccc(F)cc1)[C@@H](C)CN([C@@H](C)CO)S2(=O)=O` belongs “inactive”; to `C[C@@H]1CN([C@H](C)CO)C(=O)c2cc(NS(=O)(=O)c3ccc(Cl)cc3)ccc2O[C@H]1CN(C)Cc1ccc(Cl)c(Cl)c1`, “inactive”; to `CCCCOc1cc(C(=O)OCCN(CC)CC)ccc1N.Cl`, “inactive”.
To `O=S(=O)(c1c[nH]c2ncccc12)N1CC(S(=O)(=O)N2CCOCC2)C1` belongs “inactive”.
To `C[C@@H]1CN([C@H](C)CO)C(=O)c2cccc(NS(=O)(=O)c3ccccc3)c2O[C@@H]1CN(C)CC1CC1` belongs “inactive”.
Consider `COc1ccc(NC(=O)N(C)C[C@@H]2OCCCC[C@H](C)Oc3ccc(NC(=O)Nc4ccc(F)cc4)cc3C(=O)N([C@H](C)CO)C[C@@H]2C)cc1`, for which the cytotoxicity call was “inactive”.
Consider `C[C@H](CO)N1C[C@H](C)[C@@H](CN(C)Cc2ccc(Oc3ccccc3)cc2)Oc2ccc(NC(=O)Nc3ccccc3)cc2CC1=O`, for which the cytotoxicity call was “inactive”.
To `COc1ccc(CN(C)C[C@H]2OCCCC[C@@H](C)Oc3ccc(NC(=O)Nc4ccc(C(F)(F)F)cc4)cc3C(=O)N([C@@H](C)CO)C[C@H]2C)cc1` belongs “active”; to `C[C@@H]1CN([C@@H](C)CO)C(=O)c2cc(NC(=O)Nc3ccccc3)ccc2O[C@@H](C)CCCCO[C@H]1CN(C)C(=O)Nc1cccc2ccccc12`, “inactive”; to `C[C@H]1CN([C@@H](C)CO)C(=O)c2cc(NC(=O)Nc3ccc(F)cc3)ccc2O[C@@H]1CN(C)C(=O)Nc1ccc(C(F)(F)F)cc1`, “inactive”.
For the compound `C[C@@H]1CN([C@@H](C)CO)C(=O)c2cc(NC(=O)Nc3ccc(F)cc3)ccc2O[C@@H]1CN(C)Cc1ccc(Oc2ccccc2)cc1`, the cytotoxicity call was “active”.
To `COc1ccc(NC(=O)Nc2ccc3c(c2)C(=O)N([C@@H](C)CO)C[C@H](C)[C@H](CN(C)Cc2ccc(Cl)c(Cl)c2)O3)cc1` belongs “active”.
To `C[C@@H]1CN([C@H](C)CO)C(=O)Cc2cc(NC(=O)Cn3cnnn3)ccc2O[C@@H]1CN(C)Cc1ccccc1` belongs “inactive”; to `C[C@H](CO)N1C[C@H](C)[C@@H](CN(C)Cc2ccc(Oc3ccccc3)cc2)Oc2ccc(NC(=O)Nc3ccc(F)cc3)cc2CC1=O`, “inactive”; to `COc1ccc(S(=O)(=O)N(C)C[C@@H]2Oc3cc(C#CC4CC4)ccc3S(=O)(=O)N([C@@H](C)CO)C[C@@H]2C)cc1`, “inactive”.
To `Cn1c(=O)c2c(ncn2CC(O)CO)n(C)c1=O` (stereo unspecified) belongs “inactive”; to `C[C@H](CO)N1C[C@H](C)[C@H](CN(C)S(=O)(=O)c2cn(C)cn2)Oc2c(NC(=O)Nc3ccc4c(c3)OCO4)cccc2C1=O`, “inactive”.
Consider `COc1ccccc1C#Cc1ccc2c(c1)O[C@H](CN(C)Cc1cccnc1)[C@@H](C)CN([C@@H](C)CO)S2(=O)=O`, for which the cytotoxicity call is “active”.
To `C[C@H]1CN([C@@H](C)CO)C(=O)c2cccc(NC(=O)c3ccc(-c4nccs4)cc3)c2O[C@@H]1CN(C)Cc1ccc(C(F)(F)F)cc1` belongs “active”; to `C[C@H](CO)N1C[C@H](C)[C@@H](CN(C)Cc2ccc(Cl)c(Cl)c2)Oc2c(NC(=O)Nc3ccc(C(F)(F)F)cc3)cccc2C1=O`, “active”.
To `O=C(O)c1ccc[n+]([O-])c1` belongs “inactive”; to `C[C@H](CO)N1C[C@H](C)[C@@H](CN(C)Cc2ccc(Cl)c(Cl)c2)Oc2ccc(NC(=O)Cc3cn(C)c4ccccc34)cc2CC1=O`, “inactive”.
Turning to `Cc1ccc(S(=O)(=O)Nc2ccc3c(c2)C(=O)N([C@@H](C)CO)C[C@@H](C)[C@@H](CN(C)C(=O)NC2CCCCC2)OCCCC[C@H](C)O3)cc1`, the cytotoxicity call was “inactive”.
To `C[C@@H]1CN([C@@H](C)CO)C(=O)c2cc(C#Cc3ccccc3F)cnc2O[C@H]1CN(C)C(=O)C1CCOCC1` belongs “inactive”; to `C[C@H](CO)N1C[C@H](C)[C@@H](CN(C)S(=O)(=O)c2cn(C)cn2)OCc2cn(nn2)CCCC1=O`, “inactive”; to `CN(C)CC(=O)N1[C@@H]2Cn3c(ccc(-c4ccccc4)c3=O)[C@H]1[C@@H](C(=O)N1CCOCC1)[C@@H]2CO`, “inactive”.
For the compound `C[C@@H]1CN([C@@H](C)CO)S(=O)(=O)c2ccc(-c3ccccc3F)cc2O[C@H]1CN(C)Cc1cncnc1`, the cytotoxicity call is “inactive”.
To `C[C@@H]1CN([C@@H](C)CO)C(=O)c2cccc(NC(=O)CCCCCC(=O)Nc3ccccc3N)c2O[C@H]1CN(C)S(=O)(=O)c1cn(C)cn1` belongs “inactive”.
Consider `COc1ccc(S(=O)(=O)Nc2ccc3c(c2)C(=O)N([C@@H](C)CO)C[C@H](C)[C@@H](CN(C)S(=O)(=O)c2cccs2)O3)cc1`, for which the cytotoxicity call is “inactive”.
To `C[C@H](CO)N1C[C@H](C)[C@H](CN(C)C(=O)Nc2ccc(F)cc2)Oc2c(NC(=O)Nc3cccc4ccccc34)cccc2C1=O` belongs “inactive”; to `C[C@H]1CN([C@@H](C)CO)C(=O)Cc2cc(NC(=O)Nc3ccccc3)ccc2O[C@H]1CN(C)S(C)(=O)=O`, “inactive”; to `CC(=O)N1C[C@@H](NC(=O)c2nccn2C)[C@@H]2OCCC[C@@H]21`, “inactive”.
Consider `C[C@H](CO)N1C[C@H](C)[C@@H](CN(C)Cc2ccc(C(=O)O)cc2)OCCCC[C@H](C)Oc2ccc(NC(=O)Nc3ccccc3)cc2C1=O`, for which the cytotoxicity call is “inactive”.
For `C[C@@H]1CN([C@H](C)CO)C(=O)c2cccc(NC(=O)C3CCOCC3)c2O[C@@H]1CN(C)C(=O)NC1CCCCC1`, the cytotoxicity call is “inactive”.
To `C[C@@H]1CN([C@@H](C)CO)C(=O)c2cc(NC(=O)Nc3ccc(C(F)(F)F)cc3)ccc2O[C@@H]1CN(C)C(=O)Nc1ccccc1` belongs “active”; to `C[C@@H]1CN([C@H](C)CO)C(=O)c2cccc(NC(=O)Nc3ccccc3)c2O[C@@H]1CN(C)Cc1ccc(Oc2ccccc2)cc1`, “inactive”.
For `C=CC(=O)Nc1cccc(Nc2nc(Nc3ccc(NC4CN(CCF)C4)cc3OC)ncc2C(F)(F)F)c1`, the cytotoxicity call was “active”.
For `C[C@H]1CCCCO[C@H](CN(C)C(=O)CCC(F)(F)F)[C@@H](C)CN([C@@H](C)CO)C(=O)c2cc(NC(=O)CCC(F)(F)F)ccc2O1`, the cytotoxicity call is “inactive”.
With `C[C@@H]1CCCCO[C@@H](CN(C)S(=O)(=O)c2ccc(Cl)cc2)[C@H](C)CN([C@@H](C)CO)C(=O)c2cc(NC(=O)Nc3ccc(C(F)(F)F)cc3)ccc2O1`, the cytotoxicity call is “inactive”.
To `O=C(C[C@@H]1C[C@@H]2c3cc(NC(=O)C4CCOCC4)ccc3O[C@@H]2[C@@H](CO)O1)NCc1ccc2c(c1)OCO2` belongs “inactive”; to `COc1cccc(C#Cc2ccc3c(c2)O[C@@H](CN(C)S(=O)(=O)c2ccccc2F)[C@H](C)CN([C@@H](C)CO)S3(=O)=O)c1`, “inactive”; to `CC(C)[Si]1(C(C)C)OCc2cc(-c3ccc(-c4ccc(Cl)c(Cl)c4)o3)nc(CCc3ccccc3)c21`, “inactive”.
For the compound `C[C@@H]1CN([C@@H](C)CO)C(=O)c2cc(-c3cccc(C#N)c3)cnc2O[C@@H]1CN(C)C(=O)C1CCOCC1`, the cytotoxicity call is “inactive”.
As to `Cc1noc(C)c1S(=O)(=O)Nc1ccc2c(c1)C(=O)N([C@H](C)CO)C[C@H](C)[C@@H](CN(C)S(=O)(=O)c1ccccc1)O2`, the cytotoxicity call was “inactive”.
To `C[C@H]1CN([C@@H](C)CO)C(=O)Cc2cc(NC(=O)Nc3ccc(C(F)(F)F)cc3)ccc2O[C@@H]1CN(C)CC1CCCCC1` belongs “active”.
Take `C[C@@H]1CN([C@@H](C)CO)C(=O)c2cc(NC(=O)Nc3ccc(C(F)(F)F)cc3)ccc2O[C@@H](C)CCCCO[C@H]1CN(C)C(=O)c1ccccc1`: the cytotoxicity call was “inactive”.
`CC(C)NC(=O)Nc1ccc2c(c1)CC(=O)N([C@@H](C)CO)C[C@@H](C)[C@@H](CN(C)Cc1ccc(Oc3ccccc3)cc1)O2`: the cytotoxicity call was “inactive”.
To `C[C@@H]1CN([C@H](C)CO)C(=O)c2cc(NC(=O)Nc3ccc(C(F)(F)F)cc3)ccc2O[C@@H](C)CCCCO[C@@H]1CN(C)C(=O)Cc1ccccc1` belongs “active”; to `C[C@@H]1CCCCO[C@H](CN(C)Cc2ccc(Cl)c(Cl)c2)[C@H](C)CN([C@@H](C)CO)C(=O)c2cc(NS(=O)(=O)c3ccccc3)ccc2O1`, “active”; to `CCOC(=O)c1c(CN2CCN(c3ccccc3)CC2)n(-c2ccccc2)c2cc(Br)c(O)cc12`, “active”.
To `Cc1ccc(S[C@]2(C(=O)NCCCN(C)C)CC(=O)N(Cc3ccccc3C(F)(F)F)[C@@H]2c2ccc(CO)cc2I)cc1` belongs “inactive”.
To `C[C@H](CO)N1C[C@H](C)[C@@H](CN(C)Cc2ccc(C(=O)Nc3ccccc3N)cc2)Oc2ccc(NC(=O)Nc3ccc(F)cc3)cc2CC1=O` belongs “inactive”; to `CO[C@H]1O[C@H](CO)[C@@H](OC(=O)Nc2ccc(Oc3ccccc3)cc2)[C@H](OC(=O)Nc2ccccc2)[C@H]1OC(=O)Nc1ccccc1`, “inactive”; to `C[C@@H]1CN([C@H](C)CO)C(=O)c2cc(C#CCN(C)C)cnc2O[C@@H]1CN(C)Cc1ccc2c(c1)OCO2`, “inactive”.
On to `COc1ccccc1C#Cc1ccc2c(c1)O[C@@H](CN(C)Cc1cccnc1)[C@H](C)CN([C@@H](C)CO)S2(=O)=O`, for which the cytotoxicity call is “active”.
With `COc1ccccc1C#Cc1ccc2c(c1)O[C@@H](CN(C)Cc1ccncc1)[C@H](C)CN([C@@H](C)CO)S2(=O)=O`, the cytotoxicity call is “active”.
Consider `O=C1CN(C(=O)c2ccccc2)C(=S)N1`, for which the cytotoxicity call was “inactive”.
For the compound `C[C@H]1CN([C@@H](C)CO)C(=O)c2cc(NC(=O)Nc3cccc4ccccc34)ccc2O[C@@H]1CN(C)C(=O)NC1CCCCC1`, the cytotoxicity call is “inactive”.
As to `COc1cc(Nc2ncc3c(n2)-c2ccc(Cl)cc2C(c2c(F)cccc2OC)=NC3)ccc1C(=O)O`, the cytotoxicity call was “active”.
To `C[C@@H]1CN([C@H](C)CO)C(=O)c2cc(NS(=O)(=O)c3ccccc3)ccc2O[C@@H](C)CCCCO[C@@H]1CN(C)Cc1ccc(Cl)c(Cl)c1` belongs “active”; to `C[C@@H]1CCCCO[C@@H](CN(C)CC2CCCCC2)[C@@H](C)CN([C@H](C)CO)C(=O)c2cc(NC(=O)NC3CCCCC3)ccc2O1`, “inactive”.
To `C[C@@H]1CN([C@@H](C)CO)C(=O)Cc2cc(NS(=O)(=O)c3ccc(Cl)cc3)ccc2O[C@@H]1CN(C)Cc1ccc(Cl)c(Cl)c1` belongs “active”.
